Assay results: ChEMBL document CHEMBL1201862, “PubChem BioAssay data set” (2004)
Among all 400,000 compounds or so, about 2,100 (0.53%) were called active. Roughly 14% stayed inconclusive and do not appear here. The sample holds actives, similar compounds and a random draw of the others, so the mix is not that of the screen. How the calls were made is not given here.

Target: Ataxin-2 (Homo sapiens) (UniProt Q99700)
Experiment: qHTS for Inhibitors of ATXN expression.
Assay type: functional

Chain of Ataxin-2 (Homo sapiens) (Q99700 whole entry): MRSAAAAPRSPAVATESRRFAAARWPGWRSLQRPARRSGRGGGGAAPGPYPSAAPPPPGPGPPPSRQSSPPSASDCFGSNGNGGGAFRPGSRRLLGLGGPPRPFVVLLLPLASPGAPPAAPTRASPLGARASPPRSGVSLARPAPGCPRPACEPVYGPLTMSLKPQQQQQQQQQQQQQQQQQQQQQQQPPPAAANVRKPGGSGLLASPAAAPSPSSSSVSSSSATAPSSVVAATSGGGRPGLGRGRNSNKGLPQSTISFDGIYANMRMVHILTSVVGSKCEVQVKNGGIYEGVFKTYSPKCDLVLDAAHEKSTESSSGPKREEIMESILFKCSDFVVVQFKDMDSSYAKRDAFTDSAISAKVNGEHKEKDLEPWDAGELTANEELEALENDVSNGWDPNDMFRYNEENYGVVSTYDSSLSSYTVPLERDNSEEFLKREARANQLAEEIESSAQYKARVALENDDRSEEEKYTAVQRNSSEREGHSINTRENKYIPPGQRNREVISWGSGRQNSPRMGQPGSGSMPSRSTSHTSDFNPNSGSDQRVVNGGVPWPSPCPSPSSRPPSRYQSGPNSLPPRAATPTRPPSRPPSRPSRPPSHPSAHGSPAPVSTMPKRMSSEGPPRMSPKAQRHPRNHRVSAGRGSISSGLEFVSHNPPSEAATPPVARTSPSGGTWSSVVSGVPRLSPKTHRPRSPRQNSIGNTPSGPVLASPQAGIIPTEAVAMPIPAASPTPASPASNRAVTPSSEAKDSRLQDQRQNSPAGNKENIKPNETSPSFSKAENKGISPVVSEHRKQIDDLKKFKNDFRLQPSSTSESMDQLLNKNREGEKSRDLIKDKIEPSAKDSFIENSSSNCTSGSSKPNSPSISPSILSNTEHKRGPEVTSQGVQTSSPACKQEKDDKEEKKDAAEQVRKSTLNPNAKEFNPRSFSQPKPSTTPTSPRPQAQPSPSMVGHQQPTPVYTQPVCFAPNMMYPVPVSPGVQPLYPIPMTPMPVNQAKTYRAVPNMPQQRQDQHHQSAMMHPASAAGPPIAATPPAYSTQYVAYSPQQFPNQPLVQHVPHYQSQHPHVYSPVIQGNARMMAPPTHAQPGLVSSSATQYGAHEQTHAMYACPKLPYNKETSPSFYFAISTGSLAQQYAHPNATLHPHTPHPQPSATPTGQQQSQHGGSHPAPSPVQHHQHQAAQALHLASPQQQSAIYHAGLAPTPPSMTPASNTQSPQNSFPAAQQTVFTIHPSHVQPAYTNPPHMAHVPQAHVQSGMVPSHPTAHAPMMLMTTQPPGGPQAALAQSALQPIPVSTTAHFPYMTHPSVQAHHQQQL

Compound	Potency
O=C(CN1C(=O)c2ccc([N+](=O)[O-])cc2C1=O)NCc1ccco1	inactive
CCCCn1nc(NC(=O)CC)c2cc3cc(OC)ccc3nc21	inactive
COc1ccc(C(=O)NCCNc2nc3ccc(C)cc3cc2C#N)cc1OC	inactive
Cc1ccc(N2C(=O)C(Cl)=C(N3CCCCCC3)C2=O)c(C)c1	inactive
Cc1ccc(NC(=O)CCc2nnc3ccc(N4CCC5(CC4)OCCO5)nn23)nc1	inactive
CCCCCC(=O)Nc1ncc2c(n1)CC(c1cccs1)CC2=O (stereo not given)	inactive
CC(C)n1/c(=N/C(=O)c2ccco2)c(C#N)cc2c(=O)n3ccccc3cc21	inactive
COc1cc(CNCCc2c[nH]c3ccccc23)ccc1OCc1ccc(F)cc1	35.5 µM (active)
Clc1ccc(-c2noc(/C=C/c3ccccc3)n2)cc1	inactive
O=C(Nc1ccc[n+](-c2nc3ccccc3nc2[N-]S(=O)(=O)c2ccccc2)c1)c1ccc(Cl)cc1	11.2 µM (active)
O=S(=O)(c1ccc(Cl)c(C(F)(F)F)c1)N1CCN(c2ccccn2)CC1	inactive
CCn1c(=N)c(C(=O)NC)cc2c(=O)n3cccc(C)c3nc21	inactive
CS(=O)(=O)c1nc([N+](=O)[O-])nn1CCCc1ccccc1	39.8 µM (active)
CC(C)c1ccc(C2=CC(c3ccc(C(C)C)cc3)n3nnnc3N2)cc1 (stereo not given)	inactive
O=C1/C(=C\c2cccc(O)c2O)SC(=S)N1Cc1ccccc1	31.6 µM (active)
O=C(NCc1ccc(F)cc1)c1ccc(CS(=O)(=O)c2ccc(Br)cc2)o1	inactive
Cc1ccc(S(=O)(=O)NC23CC4CC(CC(C4)C2)C3)cc1	inactive
COc1cc(CNC(C)c2ccccc2)cc(Br)c1OCc1ccc(F)cc1 (stereo not given)	39.8 µM (active)
Cc1ccc2c(Cl)cc(Cl)c(OCC(=O)NC(C)(C)C)c2n1	inactive
Cc1cc(C(F)(F)F)c(C#N)c(SCC(=O)Nc2nc3cc(Br)ccc3s2)n1	inactive
COc1ccc(CNCCC(c2ccc3c(c2)OCO3)c2ccccc2OC)cc1 (stereo not given)	22.4 µM (active)
CCOc1ccc(CC(=O)Nc2c(C(=O)c3ccccc3)oc3ccc(Cl)cc23)cc1OCC	inactive

Compound	Potency
Oc1ccc(C[C@H]2CNCCN2CCc2cc(C(F)(F)F)cc(C(F)(F)F)c2)cc1	31.6 µM (active)
Cn1c(O)c(/C=N/NC(=O)c2cc3ccccc3cc2O)c2ccccc21	inactive
CCOC(=O)/C=C/C(=O)Nc1ccc(S(=O)(=O)Nc2nccs2)cc1	inactive
COc1ccc(OC)c(NC(=O)COC(=O)c2ccc(OC)c(S(=O)(=O)N3CCOCC3)c2)c1	inactive
Cn1c(Cl)c(/C=N/OC(=O)C2CC2)c2ccccc21	inactive
CCN(CC)c1ccc2c(Cl)c(Br)c(=O)oc2c1	inactive
CN(C)c1ccc(N=Nc2ccccc2C(=O)OCC(=O)NC2CCCC2)cc1	28.2 µM (active)
COc1ccc(N2C(=O)CC(N3CCN(c4ccccc4)CC3)C2=O)cc1 (stereo not given)	inactive
O=C1CCCCC/C1=N/Nc1ccc(OCc2ccccc2)cc1	inactive
C=CCn1c(NC(=O)c2ccccc2Cl)c(C#N)c2nc3ccccc3nc21	inactive
COc1c(C)cc(Br)cc1C(=O)Nc1ccccc1N1CCN(C(=O)c2ccccc2)CC1	inactive
NC(=O)c1sc2nnc(-c3ccccc3)c(-c3ccccc3)c2c1N	inactive
COc1cccc(-c2ccc3c(N)c(C(=O)Nc4cc(C(F)(F)F)ccc4OC)sc3n2)c1	inactive
CCOCCCNC(=O)C(NC(=O)c1ccc2c(c1)OCO2)c1ccc(Cl)cc1 (stereo not given)	inactive
Cc1nc(-c2ccc(S(=O)(=O)Nc3cccc(S(N)(=O)=O)c3)s2)cs1	inactive
CCn1c(NCc2ccc(OC)cc2)nc2ccccc21	inactive
CCc1c(C)c2cc(Cl)c(O)c(CN(CC)CC)c2oc1=O	inactive
COc1cc(/C=C(\C#N)c2nc3ccccc3n2C)cc(OC)c1O	inactive
Fc1cccc(CNCc2ccc3c(c2)OCO3)c1	inactive
O=S(=O)(Nc1cccc(Cl)c1)c1ccc2[nH]c3c(c2c1)CCCCCC3	31.6 µM (active)
O=C(COC(=O)c1ccc2ccccc2c1)NCCCc1ccccc1	inactive
Cn1nnnc1SCCCNCc1cc(Br)ccc1OCc1ccccc1F	25.1 µM (active)

Compound	Potency
Cn1c(C(=O)NCCN2CCOCC2)cc2c(=O)n3ccccc3nc21	inactive
COc1ccc(NC(=O)c2c(NCc3sccc3C)sc3c2CCCCC3)c(OC)c1	39.8 µM (active)
Cc1ccc(C)c(OC(=O)c2cccnc2)c1	inactive
C[C@]12c3[nH]c4ccc(Cl)cc4c3CCN1C(=O)[C@@H](CC(=O)NCc1cccc(C(F)(F)F)c1)C[C@@H]2C(=O)N1CCCCC1	35.5 µM (active)
O=c1c2ccccc2oc2cc(NCCCN3CCOCC3)ccc12	inactive
COCc1cc(O)nc(SCCS(=O)(=O)c2ccc(Cl)cc2Cl)n1	11.2 µM (active)
CC[n+]1c(/C=C/c2ccc(N(C)C)cc2)ccc2ccccc21	10 µM (active)
Cc1c(O)ccc2c(CN3CCN(C/C=C/c4ccccc4)CC3)cc(=O)oc12	inactive
CCOC(=O)c1cc(-c2ccc3c(c2)OCO3)nc2onc(C)c12	inactive
CN(O)C(=S)c1ccccc1	8.91 µM (active)
CCCCNc1c(-c2ccc(OC)c(SC(C)CC)c2)nc2cnccn12 (stereo not given)	inactive
Cc1cc(C)c2c(N)c(C(=O)N/N=C/c3cccs3)sc2n1	inactive
COC(=O)c1nc2ccc(N3CCOCC3)cc2c(C)c1C(=O)OC	inactive
Cc1ccc(S(=O)(=O)N2C[C@H]3n4c(=O)ccc(=O)n4C[C@H](OC(=O)NCc4ccccc4F)[C@@]3(O)C2)cc1	35.5 µM (active)
CCCCC(CC)CN1C(=O)/C(=C/c2c[nH]nc2-c2ccccc2)SC1=S (stereo not given)	22.4 µM (active)
COc1cccc(CNC(=O)c2ccc(C)c(NC3=NC4CS(=O)(=O)CC4S3)c2)c1 (stereo not given)	inactive
CCOC(=O)c1c(CSc2ccc(CC)cc2)oc2ccc(O)c(CN(C)C)c12	22.4 µM (active)
O=C(c1cccs1)N1CCC(c2nc(O)c3nnn(Cc4c(Cl)cccc4Cl)c3n2)CC1	inactive
O=C(COC(=O)c1ccccc1C(=O)c1ccc(Cl)c([N+](=O)[O-])c1)NC1CCCCCC1	35.5 µM (active)
CCOC(=O)c1ccc(N2CCOCC2)c(NC(=O)c2ccc3c(c2)OCO3)c1	inactive
Nc1nc(Cl)cc(=O)n1Cc1ccc(Cl)cc1	inactive
